High-throughput results from PubChem BioAssay.
TRHR agonist – agonists of human TRH receptor; activation, % at 2 µM; TRHR cells, calcium flux fluo-8, FDSS agonist mode; AID 493084; P34981; 360,000 compounds, 0.18% hits; in the data active = activation above about 30%; also: 0% is about no effect
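Steps: seed TRHR cells overnight; add fluo-8 no-wash Ca dye, RT 30 min–1.5 h; record 10 s baseline; pin-transfer compounds; monitor fluorescence 1 cycle/s for the agonist window. Calcium increases flag candidate agonists.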
PTHR1 ag – agonists of human PTHR1 parathyroid hormone receptor; 410,000 compounds, 0.075% hits; AID 743266; Q03431; HEK293 GP2 PTHR1 cells, GloSensor cAMP luminescence, 1 h; Potency, µM (top dose mostly 115 µM), inactives show top-dose activation, usual class: activators; also: potency is read from the fitted curve at half-maximal effect; nearly all actives have a fitted effect of over 55% in size
Target sequence (Q03431 whole entry, looked up): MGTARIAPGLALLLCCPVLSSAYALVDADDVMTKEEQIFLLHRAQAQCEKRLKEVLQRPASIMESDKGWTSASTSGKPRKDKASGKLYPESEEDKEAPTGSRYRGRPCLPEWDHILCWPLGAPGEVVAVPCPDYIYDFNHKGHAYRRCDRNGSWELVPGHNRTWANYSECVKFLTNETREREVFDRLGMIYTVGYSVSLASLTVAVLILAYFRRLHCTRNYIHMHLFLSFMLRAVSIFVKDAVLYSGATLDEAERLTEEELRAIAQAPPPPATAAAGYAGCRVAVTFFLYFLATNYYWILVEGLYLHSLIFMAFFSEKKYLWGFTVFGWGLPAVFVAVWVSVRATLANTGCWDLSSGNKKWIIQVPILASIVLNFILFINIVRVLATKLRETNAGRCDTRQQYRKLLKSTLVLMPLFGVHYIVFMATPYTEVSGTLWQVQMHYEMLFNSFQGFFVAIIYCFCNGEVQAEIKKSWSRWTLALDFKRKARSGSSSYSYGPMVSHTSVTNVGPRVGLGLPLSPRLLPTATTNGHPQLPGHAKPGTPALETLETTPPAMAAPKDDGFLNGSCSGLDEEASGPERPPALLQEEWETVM
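HEK-293-derived GP2 cells expressing PTHR1 and a GloSensor cAMP reporter, 3,000/well, plated overnight, given luciferin plus IBMX (each 0.5 mM as added) for 1 h at 37 °C, then compound for 1 h at 37 °C. Luminescence was read after 15 min at room temperature.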
TRHR enhancer – TRH receptor (human) allosteric enhancement. P34981. 360,000 compounds, 0.66% hits. TRHR cells, fluo-8 calcium fluorescence, EC20 TRH enhancement. enhancement, % at 2 µM; in the data active = enhancement above about 30%; also: 0% is about no effect
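Enhancer read-out: after compound pinning and an initial kinetic agonist-mode read, an EC20 of TRH (10 nM final) was injected and fluo-8 calcium signal (Ex 480/Em 530) followed at 1 s/cycle for 100 cycles in TRHR-expressing cells.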
TRPML1 blocker – inhibitors of human TRPML1 channel. Q9GZU1. TRPML1-inducible cells, Ca2+ dye fluorescence, FDSS; stronger effect = lower value; inhibition of EC80 agonist-evoked calcium signal. activity change, negative = inhibition, % (no concentration beside the values). 390,000 compounds, 0.02% hits. AID 624415; in the data active = activity change below about -50%; inconclusive = between about -30% and that limit;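 also: stimulus is agonist 54-4 at its EC80 concentration; % is scaled to controls: 0 for no effect and ±100 for the full control effect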
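Calcium fluorescence in TRPML1-DL cells induced overnight with Tet: a 110 s read after compound pin addition, then a 110 s antagonist read after challenge with 54-4 at 4 uM final (EC80).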
TRPML1 agonist – agonists of human TRPML1 channel. Q9GZU1. TRPML1-expressing cells, Ca2+ dye fluorescence, FDSS. activation, % (concentration not given with the values). 410,000 compounds, 0.12% hits. AID 624414; in the data active = activation above about 50%; inconclusive = mostly about 30% to 49%; also: 0% is about no effect
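Cells: TRPML1-DL, 1X Tet inducer, ~16 h at 37 degrees C/5% CO2. Dye: ABD Ca8 no-wash + quencher, 45-90 min RT. Read: 10 s baseline, compound add, 110 s agonist phase; 54-4 EC80 (4uM final), 110 s antagonist phase.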
GLP1R cytotox – cytotoxic in the GLP-1 receptor inverse agonist counter-screen; HEK293 cAMP-luciferase reporter cells, luminescence, 24 h; Potency, µM (highest dose often 38.3 µM), without a hit: at the top dose activity change, negative = inhibition, usual class: inhibitors; 410,000 compounds, 0.13% hits; AID 624418;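 also: loss of luciferase light is scored as toxicity; potency is read from the fitted curve at half-maximal effect; % is scaled to controls: 0 for no effect and ±100 for the full control effect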
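MLSMR compounds, 24 hr on cells at 37 deg C/5% CO2; luminescence after luciferase reagent (12 min RT). Inhibition counted as the undesired cytotoxic outcome.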
Numbers without * were called inactive; [ ] = dose if it differs, or a comment. In the library only some 0.93% were active in any assay of this set; here they are far more common. Unless noted, calls follow the shape of the dose curve; as a rule, active = well fitted curve in the direction sought with a large enough effect; inconclusive = small, poorly fitted or top-dose-only effect, or another doubt; inactive = no such curve, though single readings can be large; an effect the other way counts as inactive or inconclusive.

How did Cc1ccccc1C1CC(c2ccc(F)cc2)Nc2nc(N)nn21 (centres undefined) do in these assays?
TRHR agonist: 0.4; PTHR1 ag: 8.8%; TRHR enhancer: -1.7; TRPML1 blocker: -7.7; TRPML1 agonist: 0.3; GLP1R cytotox: 3.1%

How did CC(=O)N1CCc2nc3sc(C(=O)c4ccc(F)cc4)c(N)c3c(C(F)(F)F)c2C1 do in these assays?
TRHR agonist: 36.6*; PTHR1 ag: -39.1%; TRHR enhancer: -2.8; TRPML1 blocker: -19.9; TRPML1 agonist: inconclusive; GLP1R cytotox: 3.1%

Results for Cn1c(-c2ccc(=O)[nH]c2)nc2ccccc21 ?
TRHR agonist: -0.4; PTHR1 ag: inactive; TRHR enhancer: 3.2; TRPML1 blocker: -9.0; TRPML1 agonist: -0.2; GLP1R cytotox: 3.8%

What do the screens show for `N#C/C(=C/c1ccncc1)c1nc2ccccc2c(=O)[nH]1`?
TRHR agonist: 3.6; PTHR1 ag: -4.0%; TRHR enhancer: 2.4; TRPML1 blocker: 15.7; TRPML1 agonist: 2.1; GLP1R cytotox: 25.3%

Results for CC/C=C/[C@@H](c1ccccc1)[C@H](C)C(O)CC(=O)SC(C)(C)C (some centres undefined) ?
TRPML1 blocker: -24.0; TRPML1 agonist: 20.3

What do the screens show for `CCC1=NN(C(=O)c2ccc(Cl)cc2)C(O)(c2ccc(C)cc2)C1` (centres undefined)?
TRHR agonist: 0.8; PTHR1 ag: -19.0%; TRHR enhancer: 0.4; TRPML1 blocker: 1.6; TRPML1 agonist: 0.1; GLP1R cytotox: inconclusive

How did O=C(c1c(F)c(F)c(F)c(F)c1F)N1CCN(c2cccc(C(F)(F)F)c2)CC1 do in these assays?
TRHR agonist: -0.1; PTHR1 ag: 0.0%[57.5 µM]; TRHR enhancer: 30.7*; TRPML1 blocker: 40.8; TRPML1 agonist: 4.0; GLP1R cytotox: -11.2%

How did COc1cc2nc(CCNCc3ccccc3)nc(NC3CCN(C)CC3)c2cc1OC do in these assays?
TRPML1 agonist: -0.4

Results for CCOC(=O)N1CCN(C(=O)c2cc3cc(Br)ccc3oc2=O)CC1 ?
TRHR agonist: -0.2; PTHR1 ag: -19.9%; TRHR enhancer: 40.6*; TRPML1 blocker: 4.5; TRPML1 agonist: -0.1; GLP1R cytotox: 7.0%

Results for Cn1c2ccccc2c(=O)c2c(=O)n(C3CCCCC3)c(-c3ccco3)nc21 ?
TRHR agonist: 10.7; PTHR1 ag: inactive; TRHR enhancer: -0.4; TRPML1 blocker: 5.5; TRPML1 agonist: 11.4; GLP1R cytotox: -15.0%

How did CN(C)c1ccc(/C=C/c2nc3ccccc3c(=O)n2-c2ccc(C(=O)O)cc2)cc1 do in these assays?
TRHR agonist: 120.5*; PTHR1 ag: -64.4%; TRHR enhancer: 30.1*; TRPML1 blocker: 19.0; TRPML1 agonist: 64.2*; GLP1R cytotox: inactive

How did CN(C(=O)c1cc2c(Cl)nc3ccccc3c2s1)c1cccc(C(F)(F)F)c1 do in these assays?
TRHR agonist: 0.0; PTHR1 ag: inactive; TRHR enhancer: -4.7; TRPML1 blocker: -2.5; TRPML1 agonist: -1.1; GLP1R cytotox: 1.4%

Results for CCn1c(C)nc2cc(C(=O)n3cc(C(=O)c4cc(F)ccc4O)cn3)ccc21 ?
TRHR agonist: 1.0; TRHR enhancer: 30.2*

What do the screens show for `CN(C(=O)COC(=O)c1ccccc1OCC(=O)Nc1ccc(Br)cc1)c1ccccc1`?
TRPML1 agonist: 3.3

How did COc1ccc(-c2nc(C#N)c(NCc3ccccc3Cl)o2)cc1 do in these assays?
TRHR agonist: 1.5; PTHR1 ag: -23.7%[57.5 µM]; TRHR enhancer: 8.9; TRPML1 blocker: 27.0; TRPML1 agonist: 0.4; GLP1R cytotox: -6.4%

Results for CC(C)(C)n1nnnc1C(c1cccs1)N(Cc1ccc(Cl)cc1)CC1CCCO1 (centres undefined) ?
TRHR agonist: -0.3; PTHR1 ag: inactive; TRHR enhancer: -1.5; TRPML1 blocker: -18.5; TRPML1 agonist: 66.1*; GLP1R cytotox: -3.2%

What do the screens show for `O=C(NC(=S)N1CCc2ccccc21)c1ccccc1`?
TRHR agonist: -0.4; PTHR1 ag: -1.8%; TRHR enhancer: -5.4; TRPML1 blocker: -2.7; TRPML1 agonist: 0.6; GLP1R cytotox: 3.98µM*

How did COc1cc2c(cc1OC)n(CC(=O)c1ccc(F)cc1)c(=O)n1nc(CCn3nc(C)cc3C)nc21 do in these assays?
TRHR agonist: -0.1; PTHR1 ag: inactive; TRHR enhancer: 36.2*; TRPML1 blocker: -12.3; TRPML1 agonist: -0.1; GLP1R cytotox: -8.5%

What do the screens show for `Cc1ccc(C)c(NC(=O)CN(C)C(=O)c2ccc(-c3cccc(C(F)(F)F)c3)o2)c1`?
TRHR agonist: 0.0; PTHR1 ag: -2.1%; TRHR enhancer: 37.4*; TRPML1 blocker: -4.4; TRPML1 agonist: -0.2; GLP1R cytotox: inconclusive

Results for CNC(=O)c1c(NC(=O)c2ccc(S(=O)(=O)N(C)c3ccccc3)cc2)sc2c1CCN(C(C)C)C2 ?
TRHR agonist: 61.6*; PTHR1 ag: -3.0%; TRHR enhancer: 3.5; TRPML1 blocker: 3.2; TRPML1 agonist: 7.3; GLP1R cytotox: 20.8%

How did Nc1nc(-c2ccccc2)c(CCCOc2ccc(NC(=O)CBr)cc2)c(=O)[nH]1 do in these assays?
PTHR1 ag: -6.1%; TRPML1 blocker: -10.7; TRPML1 agonist: 0.6; GLP1R cytotox: 10µM*

Results for COCCNC(=O)CN1C(=O)COc2ccc(S(=O)(=O)N3CCCC3)cc21 ?
TRHR agonist: -0.4; PTHR1 ag: 10.6%; TRHR enhancer: 32.6*; TRPML1 blocker: 18.3; TRPML1 agonist: 0.7; GLP1R cytotox: 3.6%

Results for CC(CC(=O)NCc1ccc(Cl)cc1)c1ccccc1 (centres undefined) ?
TRHR agonist: -0.4; PTHR1 ag: -10.3%; TRHR enhancer: 34.4*; GLP1R cytotox: 14.5%

How did COc1ccc(CCNC(=O)C(=O)NCC(c2ccco2)S(=O)(=O)c2ccccc2)cc1 (centres undefined) do in these assays?
TRHR agonist: -0.1; PTHR1 ag: -41.3%; TRHR enhancer: 1.4; TRPML1 blocker: -6.9; TRPML1 agonist: 2.1; GLP1R cytotox: 2.6%

Results for Cc1cc(=O)oc2cc(NC(=O)C(CCCN=C(N)N)NC(=O)OCc3ccccc3)ccc12 (centres undefined) ?
TRHR agonist: -0.9; PTHR1 ag: inactive; TRHR enhancer: -4.8; TRPML1 blocker: -52.0*; TRPML1 agonist: 0.0; GLP1R cytotox: -5.3%

How did CC(C)(C)CC(C)(C)N=C1Nc2ccc([N+](=O)[O-])cc2N[C@]12C[C@H]1CCCC(=O)N3CC[C@@H](C2)[C@@H]13 do in these assays?
TRPML1 agonist: 5.3

Results for C=CCn1c(N)cc(=O)nc1SCC(=O)Nc1ccc(C)cc1 ?
TRHR agonist: 0.3; PTHR1 ag: inactive; TRHR enhancer: 38.7*; TRPML1 blocker: -9.6; TRPML1 agonist: -0.4; GLP1R cytotox: 4.7%[7.66 µM]

What do the screens show for `Cc1cc(OCCn2ccnc2)cc(C(C)C)c1`?
TRHR agonist: -0.9; PTHR1 ag: inactive; TRHR enhancer: -2.6; TRPML1 blocker: -2.5; TRPML1 agonist: 2.2; GLP1R cytotox: 9.9%
